Laboratory results: PubChem BioAssay AID1159580 (chemical genetic matrix, 2015)
Screen size: about 5,500 compounds; about 2,000 (36%) were called active. Another 18% or so got no clear call; they are omitted. Cut-off read from the data, not from the text of the source: active = normalized growth mostly below about 0.91 (no sharp cut-off); inconclusive = no clear call, values can overlap the other calls; inactive = mostly above about 0.92. This is one part of the list.

Test: chemical genetic growth profiling, strain panel (AID 1159580);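 note: tested at 20 µM; growth read once vehicle control cultures reached saturation at 30 °C; 1 = growth at the plate median or of vehicle wells; lower values mean less growth of the strain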
Conditions: S. cerevisiae deletion strains, growth OD

Measured: normalized growth

COc1cc2nc(N(C)CCCNC(=O)C3CCCO3)nc(N)c2cc1OC (stereo not given)
inactive: locus YAL021C, strain ccr4, active compounds read low 1.02 | locus YAL026C, strain drs2, active compounds read low 1 | locus YAL030W, strain snc1, active compounds read low 0.979 | locus YBL061C, strain skt5, active compounds read low 0.986 | locus YBR009C, strain hhf1, active compounds read low 1.01 | locus YBR021W, strain FUR4, active compounds read low 0.994 | locus YBR023C, strain chs3, active compounds read low 0.997 | locus YBR171W, strain sec66, active compounds read low 0.988 | locus YBR229C, strain ROT2, active compounds read low 1 | locus YBR231C, strain swc5, active compounds read low 0.998 | locus YBR279W, strain paf1, active compounds read low 0.993 | locus YCL011C, strain gbp2, active compounds read low 0.993 | locus YCL016C, strain dcc1, active compounds read low 1 | locus YCL029C, strain bik1, active compounds read low 1.02 | locus YCL061C, strain MRC1, active compounds read low 0.996 | locus YCL069W, strain vba3, active compounds read low 0.993 | locus YCR088W, strain abp1, active compounds read low 0.986 | locus YDL005C, strain med2, active compounds read low 1 | locus YDL035C, strain GPR1, active compounds read low 1.03 | locus YDL040C, strain nat1, active compounds read low 0.993 | locus YDL074C, strain BRE1, active compounds read low 1.03 | locus YDL101C, strain DUN1, active compounds read low 1.01 | locus YDL185W, strain tfp1, active compounds read low 1.02 | locus YDL192W, strain arf1, active compounds read low 1.01 | locus YDR001C, strain nth1, active compounds read low 0.997 | locus YDR069C, strain doa4, active compounds read low 0.991 | locus YDR101C, strain arx1, active compounds read low 1.01 | locus YDR137W, strain rgp1, active compounds read low 1 | locus YDR159W, strain sac3, active compounds read low 1.03 | locus YDR162C, strain NBP2, active compounds read low 1.03 | locus YDR195W, strain ref2 0.972 | locus YDR297W, strain sur2, active compounds read low 1 | locus YDR318W, strain mcm21, active compounds read low 1.02 | locus YDR334W, strain swr1, active compounds read low 0.999 | locus YDR335W, strain msn5, active compounds read low 1 | locus YDR388W, active compounds read low 0.999 | locus YDR392W, strain spt3, active compounds read low 1.01 | locus YDR502C, strain sam2, active compounds read low 1 | locus YEL003W, strain gim4, active compounds read low 1 | locus YEL037C, strain rad23, active compounds read low 0.998 | locus YEL061C, strain CIN8 (second series), active compounds read low 0.986 | locus YEL061C, strain CIN8, active compounds read low 1.01 | locus YER015W, strain faa2, active compounds read low 0.995 | locus YER016W, strain bim1, active compounds read low 0.998 | locus YER110C, active compounds read low 1 | locus YER111C, strain swi4, active compounds read low 0.987 | locus YER155C, strain BEM2 (second series), active compounds read low 0.999 | locus YER155C, strain BEM2, active compounds read low 0.998 | locus YER167W, strain BCK2, active compounds read low 1.01 | locus YFR010W, strain ubp6, active compounds read low 0.992 | locus YGL078C, strain dbp3, active compounds read low 1 | locus YGL086W, strain mad1, active compounds read low 1.01 | locus YGL167C, strain pmr1, active compounds read low 0.995 | locus YGL173C, strain kem1, active compounds read low 0.994 | locus YGL227W, strain vid30, active compounds read low 0.986 | locus YGL240W, strain doc1, active compounds read low 0.987 | locus YGL248W, strain PDE1, active compounds read low 1.01 | locus YGL253W, strain hxk2, active compounds read low 0.992 | locus YGR135W, strain pre9, active compounds read low 0.998 | locus YGR252W, strain gcn5, active compounds read low 0.95 | locus YHR013C, strain ard1, active compounds read low 0.999 | locus YHR027C, strain rpn1, active compounds read low 0.997 | locus YHR030C, strain SLT2, active compounds read low 1.03 | locus YHR079C, strain IRE1 (second series), active compounds read low 0.997 | locus YHR094C, strain hxt1, active compounds read low 1 | locus YHR129C, strain ARP1, active compounds read low 1.01 | locus YHR142W, strain chs7, active compounds read low 0.979 | locus YHR200W, strain rpn10, active compounds read low 1.01 | locus YIL066C, strain RNR3, active compounds read low 1.04 | locus YIL073C, strain SPO22, active compounds read low 1.03 | locus YIL125W, strain kgd1, active compounds read low 1.01 | locus YIR030C, strain dcg1, active compounds read low 0.995 | locus YJL092W, strain hpr5, active compounds read low 0.995 | locus YJL095W, strain BCK1 (second series), active compounds read low 0.994 | locus YJL095W, strain BCK1, active compounds read low 1.03 | locus YJL115W, strain asf1, active compounds read low 1 | locus YJL129C, strain trk1, active compounds read low 1 | locus YJL134W, strain LCB3, active compounds read low 1.02 | locus YJL154C, strain vps35, active compounds read low 0.993 | locus YJL164C, strain tpk1, active compounds read low 1 | locus YJL166W, strain qcr8, active compounds read low 0.985 | locus YJL168C, strain set2, active compounds read low 0.994 | locus YJL187C, strain SWE1 (second series), active compounds read low 1.02 | locus YJL187C, strain SWE1, active compounds read low 0.999 | locus YJR043C, strain POL32, active compounds read low 1.03 | locus YJR075W, strain HOC1, active compounds read low 1.01 | locus YKL009W, strain mrt4, active compounds read low 1.01 | locus YKL068W, active compounds read low 1.01 | locus YKL085W, strain MDH1 (second series), active compounds read low 1.02 | locus YKL085W, strain MDH1, active compounds read low 1.02 | locus YKL190W, strain CNB1, active compounds read low 1.03 | locus YKR001C, strain vps1, active compounds read low 1.01 | locus YKR026C, strain gcn3, active compounds read low 0.995 | locus YKR091W, strain srl3, active compounds read low 0.995 | locus YLL001W, strain dnm1, active compounds read low 0.99 | locus YLL026W, active compounds read low 0.992 | locus YLL041C, strain sdh2, active compounds read low 0.998 | locus YLR027C, strain aat2, active compounds read low 0.991 | locus YLR039C, strain RIC1, active compounds read low 1.07 | locus YLR058C, strain SHM2, active compounds read low 1.02 | locus YLR102C, strain apc9, active compounds read low 1.01 | locus YLR221C, strain rsa3, active compounds read low 0.998 | locus YLR258W, strain gsy2, active compounds read low 0.994 | locus YLR262C, strain YPT6 (second series), active compounds read low 0.981 | locus YLR262C, strain YPT6, active compounds read low 1.07 | locus YLR268W, strain sec22, active compounds read low 0.99 | locus YLR320W, strain mms22, active compounds read low 1 | locus YLR330W, strain CHS5, active compounds read low 1.02 | locus YLR342W, strain FKS1 (second series), active compounds read low 1.03 | locus YLR342W, strain FKS1, active compounds read low 0.995 | locus YLR357W, strain rsc2, active compounds read low 0.984 | locus YLR370C, strain arc18, active compounds read low 1.01 | locus YLR371W, strain rom2, active compounds read low 1.02 | locus YLR384C, strain iki3, active compounds read low 0.988 | locus YLR418C, strain cdc73, active compounds read low 0.995 | locus YML016C, strain PPZ1, active compounds read low 1.01 | locus YML032C, strain rad52, active compounds read low 1 | locus YML120C, strain ndi1, active compounds read low 0.998 | locus YML124C, strain tub3, active compounds read low 0.997 | locus YMR058W, strain fet3, active compounds read low 0.996 | locus YMR078C, strain ctf18, active compounds read low 0.998 | locus YMR125W, strain sto1, active compounds read low 0.995 | locus YMR129W, active compounds read low 0.987 | locus YMR205C, strain PFK2, active compounds read low 0.993 | locus YMR223W, strain ubp8, active compounds read low 1.03 | locus YMR231W, strain pep5, active compounds read low 1 | locus YMR307W, strain GAS1, active compounds read low 1.02 | locus YNL067W, strain RPL9B, active compounds read low 1.02 | locus YNL071W, strain lat1, active compounds read low 1 | locus YNL209W, strain ssb2, active compounds read low 0.996 | locus YNL233W, strain BNI4, active compounds read low 1.02 | locus YNL248C, strain rpa49, active compounds read low 0.982 | locus YNL250W, strain rad50, active compounds read low 1.04 | locus YNL271C, strain bni1, active compounds read low 1 | locus YNL298W, strain CLA4, active compounds read low 1 | locus YNL307C, strain MCK1, active compounds read low 1 | locus YNL322C, strain KRE1 (second series), active compounds read low 0.985 | locus YNR049C, strain mso1, active compounds read low 0.994 | locus YNR052C, strain pop2, active compounds read low 0.995 | locus YOL012C, strain htz1 0.863 | locus YOL147C, strain pex11, active compounds read low 1.01 | locus YOR001W, strain rrp6, active compounds read low 1 | locus YOR061W, strain CKA2, active compounds read low 1.02 | locus YOR069W, strain VPS5, active compounds read low 1 | locus YOR070C, strain gyp1, active compounds read low 0.998 | locus YOR080W, strain dia2, active compounds read low 0.983 | locus YOR083W, strain WHI5, active compounds read low 1 | locus YOR106W, strain vam3, active compounds read low 1.01 | locus YOR136W, strain idh2, active compounds read low 1 | locus YOR144C, strain elg1, active compounds read low 0.999 | locus YOR184W, strain ser1, active compounds read low 1.03 | locus YOR265W, strain rbl2, active compounds read low 0.988 | locus YOR270C, strain vph1, active compounds read low 1.03 | locus YOR290C, strain snf2, active compounds read low 1.03 | locus YOR316C, strain cot1, active compounds read low 0.999 | locus YPL051W, strain arl3, active compounds read low 0.997 | locus YPL078C, strain atp4, active compounds read low 0.988 | locus YPL106C, strain sse1, active compounds read low 0.991 | locus YPL240C, strain hsp82, active compounds read low 0.974 | locus YPL241C, strain CIN2, active compounds read low 1.01 | locus YPR119W, strain clb2, active compounds read low 0.991 | locus YPR141C, strain kar3, active compounds read low 1.01 | locus YPR163C, strain tif3, active compounds read low 1 | locus YPR167C, strain met16, active compounds read low 1 | strain wtn01, active compounds read low 0.998
